Hits are enriched below; roughly 10% of the tested compounds scored in any of these assays.
ALDH1A1 inh: ALDH1A1 (human) enzyme inhibition | P00352 | AID 1030 | hit rate 7.3% among 220,000 | Purified ALDH1A1, NADH fluorescence, propionaldehyde substrate | Potency, µM (titrated, usually from 75.3 µM), actives largely listed as inhibitors; active means well fitted inhibition curve with a large enough effect, not every such curve was filed as active; inconclusive means small, poorly fitted or top-dose-only effect, or another doubt; inactive means no such curve, though single readings can be large or run the other way
HPGD block: inhibitors of human 15-hydroxyprostaglandin dehydrogenase (HPGD). P15428. purified HPGD, NADH fluorescence kinetic, PGE2 substrate. Potency, µM, actives largely listed as inhibitors. hit rate 4.3% among 150,000. AID 894; active means well fitted inhibition curve with a large enough effect, not every such curve was filed as active; inconclusive means small, poorly fitted or top-dose-only effect, or another doubt; inactive means no such curve, though single readings can be large or run the other way
Target sequence (P15428 whole entry, looked up): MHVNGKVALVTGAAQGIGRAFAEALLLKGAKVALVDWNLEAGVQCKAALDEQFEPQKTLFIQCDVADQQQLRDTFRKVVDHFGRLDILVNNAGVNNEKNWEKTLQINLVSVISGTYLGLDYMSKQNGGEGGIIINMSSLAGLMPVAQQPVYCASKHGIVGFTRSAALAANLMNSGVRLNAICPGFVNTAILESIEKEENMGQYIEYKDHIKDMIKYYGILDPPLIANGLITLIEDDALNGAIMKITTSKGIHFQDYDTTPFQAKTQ
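NADH formation kinetics: reaction with 30 uM PGE2 and 1 mM NAD+ (final), 20 nM enzyme, Tris-HCl pH 8 with Tween 20, after 15 min compound preincubation at room temperature. Fluorescence change, last versus first of five reads.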
GLA spleen mod: alpha-galactosidase A (human) modulation; P06280; human spleen homogenate, 4MU-alpha-Gal fluorescence, 40 min; Potency, µM (doses to about 80 µM), actives largely listed as inhibitors; hit rate 0.008% among 240,000; AID 2107
Target sequence (P06280 32-429 limits assumed): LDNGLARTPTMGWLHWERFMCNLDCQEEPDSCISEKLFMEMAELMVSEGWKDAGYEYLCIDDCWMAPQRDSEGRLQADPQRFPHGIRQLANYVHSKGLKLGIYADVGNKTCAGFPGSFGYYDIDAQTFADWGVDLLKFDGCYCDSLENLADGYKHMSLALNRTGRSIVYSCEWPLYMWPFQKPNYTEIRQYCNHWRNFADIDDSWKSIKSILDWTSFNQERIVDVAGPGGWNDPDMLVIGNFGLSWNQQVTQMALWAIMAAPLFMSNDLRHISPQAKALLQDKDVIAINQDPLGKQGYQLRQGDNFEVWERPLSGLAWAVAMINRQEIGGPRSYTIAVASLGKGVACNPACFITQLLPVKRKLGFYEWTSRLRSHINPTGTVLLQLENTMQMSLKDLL
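qHTS titration in buffer at pH 5.0. Alpha-galactosidase activity in spleen homogenate was measured via 4-methylumbelliferone release from 1 mM fluorogenic substrate after 40 min at 37C and a pH 10 stop. AC50 came from Hill fits of control-normalized data.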
12-hLO inh: inhibitors of human 12-lipoxygenase (ALOX12); P18054; purified 12-hLO, xylenol orange hydroperoxide absorbance; Potency, µM (highest dose often 57.1 µM), most hits filed as inhibitors; hit rate 0.12% among 150,000; AID 1452; further: nearly all actives have a fitted effect of over 55% in size
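Hydroperoxide formation by human 12-lipoxygenase from 40 uM arachidonic acid was followed colorimetrically via ferric-xylenol orange complex, using the 573/405 nm absorbance ratio. Enzyme concentration was 150 nM, with 30 min reaction at room temperature.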
PNC assembly inh: blocks assembly of the perinucleolar compartment. activity change (PNC), negative = inhibition, % at 10 µM. AID 2417. PC3M PTB-GFP, PNC prevalence imaging, 16 h; active compounds read low. hit rate 3.1% among 140,000;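 active means readout at or below -70, meaning at least 70% loss of cells showing the perinucleolar compartment, a nuclear body marking cancer cells; inconclusive means readout between -30 and a set limit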
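PC3M cells stably expressing PTB-GFP, 750–1000 cells/well, treated 16 h at 37 °C with compound (23 nl of library stock), in duplicate. After paraformaldehyde fixation and Hoechst stain, imaged at 20x; PNC prevalence scored by image analysis.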
GLA inh pH 4.5: inhibitors of human alpha-galactosidase A at pH 4.5 | activity change, negative = inhibition, % at 105 µM | purified enzyme, 4-MU-alpha-Gal fluorescence, pH 4.5 | 230,000 tested, under 10 active | AID 1467 | P06280
Large screens that a line does not name were inactive. Unless noted, the call rests on the fitted dose curve; in most records, active means well fitted curve in the direction sought with a large enough effect; inconclusive means small, poorly fitted or top-dose-only effect, or another doubt; inactive means no such curve, though single readings can be large; an effect the other way counts as inactive or inconclusive.

O=C(/C=C\C=C/c1ccc2c(c1)OCO2)N1CCCCC1	ALDH1A1 inh inconclusive, HPGD block 10µM (no result: PNC assembly inh)
Cc1cc(/C=C2/NC(=O)N(Cc3ccccc3F)C2=O)c(C)n1-c1ccccn1	ALDH1A1 inh 8.9µM, HPGD block inconclusive
Cc1ccc(C)c(NC(=O)CSc2nnc(CCCCCNC(=O)OC(C)(C)C)o2)c1	ALDH1A1 inh 9.5µM, HPGD block 18µM
COc1ccc(C(=O)NC(=S)Nc2ccc(Cc3ccncc3)cc2)cc1	ALDH1A1 inh 14µM (no result: HPGD block, 12-hLO inh, PNC assembly inh)
COC(=O)C1=C(C)OC(N)=C(C#N)C1c1ccccc1 (stereo not drawn)	ALDH1A1 inh inconclusive
O=C(Cc1ccccc1F)OCC(=O)N1CCN(C(=O)c2ccco2)CC1	ALDH1A1 inh inconclusive (no result: HPGD block, 12-hLO inh, PNC assembly inh)
COCCNC(=S)N/N=C/c1ccc(N2CCOCC2)cc1	ALDH1A1 inh inconclusive, HPGD block inconclusive, PNC assembly inh inconclusive
Clc1ccccc1Cn1nnc(-c2cccs2)n1	ALDH1A1 inh inconclusive
CCOc1ccc2nc(C)cc(Nc3cccc([N+](=O)[O-])c3)c2c1	PNC assembly inh -102
O=C1NC(=O)c2cc(NC(=O)C3COc4ccccc4O3)ccc21 (stereo not drawn)	ALDH1A1 inh inconclusive (no result: HPGD block, 12-hLO inh, PNC assembly inh)
CCCCOC(=O)Nc1ccc(C(C)C)cc1	HPGD block 13µM
C[C@]12CCC(=O)C=C1CC[C@@H]1C2[C@@H](O)C[C@@]2(C)[C@H]1CC[C@]2(O)C(=O)CO (stereo partly drawn)	none (no result: 12-hLO inh, PNC assembly inh)
Fc1ccc(C2CCCN2Cc2nc(-c3cnccn3)no2)cc1 (stereo not drawn)	ALDH1A1 inh 28µM (no result: HPGD block, 12-hLO inh, PNC assembly inh)
CC(C)C(NC(=S)Nc1ccccc1)C(=O)O (stereo not drawn)	HPGD block 31.6µM, PNC assembly inh inconclusive
N#Cc1c(N)nc(SCc2ccncc2)c(C#N)c1-c1cccs1	ALDH1A1 inh inconclusive, HPGD block inconclusive
COc1cccc(C(=O)CN2CCN(S(=O)(=O)c3ccc(Br)cc3)CC2)c1	ALDH1A1 inh 11.2µM
O=C(NC(=S)Nc1cc([N+](=O)[O-])ccc1Cl)c1ccccc1	ALDH1A1 inh 8.9µM, HPGD block inconclusive
O=C(C1CC1)N1CCc2cc(Br)cc(S(=O)(=O)NCc3ccccn3)c21	ALDH1A1 inh inconclusive
C=CCOC(=O)C1=C(C)NC(SC)=C(C#N)C1c1ccc(OCC)cc1 (stereo not drawn)	ALDH1A1 inh 20µM (no result: HPGD block)
CCOC(=O)C1=NN(C(=O)Cc2ccccc2)C(O)(c2ccc(Cl)cc2)C1 (stereo not drawn)	ALDH1A1 inh inconclusive
CN1C(=S)N(c2cccnc2)C(=O)/C1=C\c1ccc(N(C)C)cc1	ALDH1A1 inh 13µM (no result: HPGD block, 12-hLO inh, PNC assembly inh)
CC(C)Nc1nnc(SCc2cc(=O)n3ccsc3n2)s1	ALDH1A1 inh inconclusive (no result: HPGD block, 12-hLO inh, PNC assembly inh)
Cc1c(C(=O)N2CCC(C)CC2)oc2ccc(S(=O)(=O)N3CCC4(CC3)OCCO4)cc12	ALDH1A1 inh inconclusive
CCCC(=O)Nc1nc2c(ncn2[C@@H]2O[C@H]3COP(=O)(O)O[C@@H]3[C@@H]2OC(=O)CCC)c(=O)[nH]1	ALDH1A1 inh inconclusive (no result: HPGD block, 12-hLO inh, PNC assembly inh, GLA inh pH 4.5)
CCOc1ccc(NC(=O)CCN2CCN(S(=O)(=O)c3ccc(OC)cc3)CC2)cc1	none
CCCc1cc(-c2n[nH]c(=S)n2CC(C)C)cs1	ALDH1A1 inh 11.2µM, HPGD block inconclusive
CN(C)CCC(=O)[C@@]1(O)CC[C@H]2[C@H]3CC=C4C[C@@H](O)CC[C@]4(C)[C@H]3CC[C@]21C	ALDH1A1 inh 0.32µM (no result: GLA spleen mod, PNC assembly inh, GLA inh pH 4.5)
NC[C@](O)(CS(=O)(=O)O)c1ccc(Cl)cc1	none (no result: PNC assembly inh)
CC(=O)C1=C(c2ccccc2)OC(N)=C(C#N)C1c1ccc(O)cc1 (stereo not drawn)	ALDH1A1 inh 20µM, PNC assembly inh inconclusive
O=C(N/N=C/c1ccc([N+](=O)[O-])cc1)c1ccc2nc[nH]c2c1	ALDH1A1 inh 6.31µM, PNC assembly inh -88.4
Cc1ccc(/C=N/c2sc3c(c2C#N)CCC3)s1	ALDH1A1 inh 25.1µM
O=C(NCC1CCCO1)C(c1ccncc1)N(Cc1ccc(F)cc1)C(=O)CN1C(=O)c2ccccc2S1(=O)=O (stereo not drawn)	ALDH1A1 inh 13µM
COCCNC(=O)c1ccc2c(=O)n(Cc3ccco3)c(SCC(=O)NC3CCCC3)nc2c1	ALDH1A1 inh 7.9µM
O=C1c2ccccc2C(=O)N1CCCCSc1nc2ccccc2c(=O)n1CCCN1CCOCC1	ALDH1A1 inh inconclusive (no result: HPGD block, 12-hLO inh, PNC assembly inh)
COc1ccc(-c2nc3cnc(Oc4cccc(Cl)c4)nc3n(C[C@H]3CCCO3)c2=O)cc1	ALDH1A1 inh inconclusive (no result: HPGD block, 12-hLO inh, PNC assembly inh, GLA inh pH 4.5)
COc1cc2c3c(c1)C(C)CC(C)(C)N3C(=O)C2=O (stereo not drawn)	ALDH1A1 inh 0.14µM (no result: HPGD block, 12-hLO inh, PNC assembly inh)
COc1cc2c(cc1OC)C1(O)C(=O)c3ccc(O)c(C(=O)O)c3OC1CO2 (stereo not drawn)	none (no result: PNC assembly inh)
COc1ccc(CC(=O)NC2CCN(Cc3nnnn3C(C)(C)C)CC2)cc1OC	ALDH1A1 inh 25.1µM, PNC assembly inh inconclusive
CC(NC(=O)c1ccccc1NC(=O)c1ccccc1)C(=O)N1CCOCC1 (stereo not drawn)	PNC assembly inh -97
N[C@H](CCC(=O)N[C@H](CSN=O)C(=O)NCC(=O)O)C(=O)O	HPGD block 11µM (no result: PNC assembly inh)
Cc1cccc(N2C(=O)CC(Cn3nc(C)cc3C)C2=O)c1 (stereo not drawn)	none (no result: ALDH1A1 inh, HPGD block, 12-hLO inh, PNC assembly inh)
Cc1ccc2[nH]c3c(c2c1)CN(C(=O)CN1CCCCC1)CC3	none (no result: ALDH1A1 inh, HPGD block, 12-hLO inh, PNC assembly inh)
O=C(c1cccc(COc2cccc3ccccc23)c1)N1CCCC1	HPGD block 20µM
O=c1cc(CSc2nnc(Nc3ccccc3)s2)nc2sccn12	HPGD block 18µM
CC(=O)Oc1ccc2oc(=O)c3c(c2c1)CCCN3C(=O)CN1CCOCC1	ALDH1A1 inh inconclusive (no result: HPGD block, 12-hLO inh, PNC assembly inh)
CCC(=O)NNc1ccc(Br)cc1	none (no result: HPGD block, 12-hLO inh, PNC assembly inh)
Cc1cc(C)cc(NCCC#N)c1	none
CC1(C)CCC[C@@](C)([C@H]2CC[C@]3(C)[C@@H]2[C@H](O)C[C@@H]2[C@@]4(C)CC[C@H](O)C(C)(C)[C@@H]4CC[C@]23C)O1	none (no result: ALDH1A1 inh, HPGD block, 12-hLO inh, PNC assembly inh, GLA inh pH 4.5)
Cc1ccc(NC(=S)NCCc2ccc(S(N)(=O)=O)cc2)cc1C	ALDH1A1 inh inconclusive, PNC assembly inh -109 (no result: HPGD block)
O=C(O)c1cc(-c2ccc(-c3ccccc3)cc2)nc2cc3ccccc3cc12	none (no result: GLA spleen mod, PNC assembly inh, GLA inh pH 4.5)
C=CCn1c(Cc2c[nH]c3ccccc23)n[nH]c1=S	ALDH1A1 inh 8.91µM
O=C1CCCN1c1ccc(S(=O)(=O)Nc2ccc3c(c2)OCCO3)cc1	PNC assembly inh inconclusive
COc1ccccc1-n1c(CNC(=O)c2cccc([N+](=O)[O-])c2C)n[nH]c1=S	none (no result: HPGD block, 12-hLO inh, PNC assembly inh)
